An excerpt weighted towards active compounds, which were near 11% of everything screened.
G9a block = G9a (human) methyltransferase inhibition; G9a H3K9 monomethylation, AlphaScreen, 2 h; Potency, µM (doses to about 102 µM), inactives show top-dose activity, negative = inhibition, usual class: inhibitors; actives 8.8% (n = 350,000); further: on the % scale 0 is the no-effect control and ±100 the full control effect; nearly all actives have a fitted effect of over 75% in size
Target sequence (Q96KQ7 913-1193 limits assumed): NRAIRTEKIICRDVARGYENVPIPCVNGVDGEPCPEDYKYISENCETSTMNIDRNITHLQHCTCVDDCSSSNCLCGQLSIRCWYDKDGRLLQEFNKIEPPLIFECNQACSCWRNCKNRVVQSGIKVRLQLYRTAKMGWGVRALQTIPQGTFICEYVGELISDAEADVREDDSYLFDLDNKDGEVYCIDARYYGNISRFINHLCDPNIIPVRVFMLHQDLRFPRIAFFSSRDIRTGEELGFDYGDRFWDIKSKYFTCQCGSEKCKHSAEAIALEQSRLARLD
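Chemiluminescent proximity detection of H3K9 monomethylation, read after 10 min bead incubation in the dark. Reaction: 20 nM G9a, 500 nM biotin-H3K9 peptide, 20 uM SAM cofactor, 2 h, room temperature, following 15 min enzyme-compound preincubation.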
HP1b chromo inh = HP1-beta chromodomain-methylated histone interaction inhibition | Potency, µM (titrated, usually from 114 µM), inactives show at the highest dose activity change, negative = inhibition, most hits filed as inhibitors | actives 0.56% (n = 390,000) | AID 540317 | AlphaScreen HP1-beta / biotin-H3K9me3 peptide binding | P83916; further: nearly all actives have a fitted effect of over 70% in size
Target sequence (P83916 whole entry, looked up): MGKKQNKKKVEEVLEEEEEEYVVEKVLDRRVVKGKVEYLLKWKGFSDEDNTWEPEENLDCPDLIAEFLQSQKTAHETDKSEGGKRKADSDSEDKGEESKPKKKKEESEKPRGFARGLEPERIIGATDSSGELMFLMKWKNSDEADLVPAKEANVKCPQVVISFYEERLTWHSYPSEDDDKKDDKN
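Compound inhibition of the preformed complex between 50 nM HP1-beta and 50 nM biotinylated H3K9me3 peptide was read by AlphaScreen. Buffer was PBS pH 7.4 with 0.01% Tween-20. Incubations ran 30 min at room temperature, with 10 ug/mL donor/acceptor beads.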
L3MBTL1 block = blocks human L3MBTL1; AID 485360; AlphaScreen L3MBTL1–H3K9me1 peptide binding; Potency, µM (highest dose often 57.1 µM), for inactives: at the top dose activity, negative = inhibition, actives largely listed as inhibitors; Q9Y468; actives 0.66% (n = 230,000); further: on the % scale 0 is the no-effect control and ±100 the full control effect; nearly all actives have a fitted effect of over 60% in size
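L3MBTL1 50 nM + b-AHA-H3(1-15)K9me1 75 nM, 30 min RT; compound added, 30 min RT; streptavidin donor/Ni-chelate acceptor beads 10 ug/mL each final, 30 min RT dark; AlphaScreen read.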
BAZ2B block = inhibitors of human BAZ2B bromodomain. Q9UIF8. AlphaScreen BAZ2B-H3K14Ac peptide displacement. Potency, µM (top dose mostly 114 µM), for inactives: at the top dose activity change, negative = inhibition, most hits filed as inhibitors. actives 4.4% (n = 360,000). AID 504333; further: on the % scale 0 is the no-effect control and ±100 the full control effect; nearly all actives have a fitted effect of over 60% in size
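In this displacement format the biotinylated H3(5-23) peptide acetylated at Lys14 serves as ligand at 50 nM, with BAZ2B at 50 nM in PBS pH 7.4 containing 0.01% Tween-20. Donor and acceptor beads are 10 ug/mL final.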
JMJD2A Tudor inh = inhibitors of human JMJD2A Tudor domain; O75164; AlphaScreen JMJD2A-Tudor / H3K4me3 peptide binding; Potency, µM (series often up to 114 µM), inactives show at the top dose activity change, negative = inhibition, hits mostly inhibitors; actives 4.4% (n = 390,000); AID 504339; further: on the % scale 0 is the no-effect control and ±100 the full control effect; nearly all actives have a fitted effect of over 50% in size
An asterisk follows results filed as active; u = inconclusive; x = not tested or not shown; ! = not active in a repeat; [ ] = dose if it differs, or a comment. The call rests on the fitted dose curve; in most records, active means well fitted inhibition curve with a large enough effect; inconclusive means small, poorly fitted or top-dose-only effect; inactive means no such curve, though single readings can be large or run the other way. Potency means the concentration at half of the fitted maximal effect.

SMILES	G9a block	HP1b chromo inh	L3MBTL1 block	BAZ2B block	JMJD2A Tudor inh
CCOc1ccc(-c2nc(CCl)cs2)cc1OC	45µM*	70%	7%[11.4 µM]	u	7%[57.1 µM]
CN1C(=O)C(C)(C)c2cc(S(=O)(=O)N3CCCC(C(=O)NCc4ccccc4Cl)C3)ccc21 (stereo not drawn)	8%	7%	3%	-3%	-26%
CC(=O)c1ccc(-n2c(CCC(=O)O)ccc2-c2ccc(C)cc2)cc1	22%[2.33 µM]	-15%	x	-38%	u
CC(C)c1nc2ccc(C(=O)NCc3ccc(F)cc3)cc2o1	2%[59 µM]	1%[57 µM]	x	2%	-12%
CCCCOP(=O)(c1ccc(N(C)C)cc1)C(O)c1ccc(N(C)C)cc1 (stereo not drawn)	2.2µM*	-4%	x	u	5µM*
COc1cc(/C=C/C(=O)c2ccc(C)c([N+](=O)[O-])c2)cc(OC)c1O	45µM*	0%	-2%	-25%	-26%
CCCn1c(SCC(=O)N2CCN(c3ccc(OC)cc3)CC2)nc2c1c(=O)n(C)c(=O)n2C	50µM*	27%	-3%	-27%	-20%
O=C(Cn1cnc2ccccc2c1=O)Nc1ccc(N2CCOCC2)cc1	-28%	1%	-29%	-24%	-17%
Cc1cc(NC(=O)CS(=O)(=O)c2ccc(Cl)cc2)no1	-7%	27%	x	-14%	79µM*
CN(CC(=O)Nc1ccc(F)cc1F)S(=O)(=O)c1cccc2nsnc12	2%[59 µM]	16%	x	x	-13%
Cc1cc(C)nc(Nc2n[nH]c(-c3ccccc3Br)n2)n1	u	29%	x	-32%	-3%
COc1cccc(CC(=O)Nc2sc3c(c2C(N)=O)CCCC3)c1	40µM*	21%	x	-13%	-3%
O=C(COC(=O)/C=C/c1cccc([N+](=O)[O-])c1)NCc1ccco1	10%	12%	-13%	71µM*	-23%
CCc1ccc(CN(C(=O)c2ccco2)C2CCS(=O)(=O)C2)cc1 (stereo not drawn)	u	12%	x	2%	22µM*
CC(=O)c1cc(NC(=O)c2ccc([N+](=O)[O-])cc2)c(=O)oc1C	22µM*	30%	1%	-23%	9%
COC(=O)C1=C(N)Oc2cc(C)n(CC3CCCO3)c(=O)c2C1c1ccccc1OC (stereo not drawn)	4%[12.7 µM]	28%	0%	-9%	6%
Cc1ccc(C(C#N)c2ccc3c(C(F)(F)F)cc(C(F)(F)F)nc3n2)cc1 (stereo not drawn)	11µM*	14µM*	u	8.9µM*	5.6µM*
CS(=O)(=O)Nc1ccccc1C(=O)Nc1cc2c(cc1C(=O)O)OCCCO2	8.9µM*	14%	x	4%	1%
CCc1ccc(NC(=O)CSc2ccc(-c3ccco3)nn2)cc1	u	-21%	x	-2%	u
Cc1cccc(C)c1NC(=O)CSc1nc(C2CC2)nc2ccccc12	-7%	1%	x	9%	-4%
CC(C)n1c(-c2ccccc2F)n[nH]c1=S	x	16%	13%	-6%	4µM*
COc1cccc(CNC(=O)COC(=O)c2ccc(S(C)(=O)=O)c([N+](=O)[O-])c2)c1	x	64%	x	x	-4%
O=C(Nc1ccc(N2C(=O)C3C4C=CC(C4)C3C2=O)cc1Cl)c1cccs1 (stereo not drawn)	6%	45%	1%	-3%	0%
Cc1ccc[n+](CC(=O)c2ccc(-c3ccccc3)cc2)c1	-3%[59 µM]	24%	6%	13%	-4%
COC(=O)c1ccccc1S(=O)(=O)Nc1cc(=O)c2ccccc2[nH]1	x	x	x	x	-30%
SMILES	G9a block	HP1b chromo inh	L3MBTL1 block	BAZ2B block	JMJD2A Tudor inh
Cc1nc(SCC(N)=O)c([N+](=O)[O-])[nH]1	-3%	15%	-2%	-22%	40µM*
COc1ccc2[nH]c(=S)[nH]c2c1	4.5µM*	16%	1%	10%	56µM*
CCCCCn1ncc2c3sc(C)cc3n(C)c2c1=O	x	x	x	x	16%
Cc1ccc(NC(=S)NCc2ccc3c(c2)cc(C)n3C)c(C)c1	-28%	u	-3%	u	22µM*
Fc1ccccc1CSc1ccc(-c2ccco2)nn1	40µM*	6%	x	-6%	10%
COc1n[nH]c(C(=O)NCc2ccccc2)c1[N+](=O)[O-]	56µM*	60%	-1%	-21%	-12%
CCN(CC)C(=O)c1sc(NC(=O)c2ccncc2)c(C(=O)OC)c1C	u	-8%	5%	10%	-7%
CC(=O)Nc1ccc(S(=O)(=O)NC2=NCN(C(C)C)CN2)cc1	-11%[59 µM]	11%	x	-14%	6%
O=C(c1ccc2c(c1)OCO2)[C@@H]1[C@@H]2C(=O)N(C3CCCCC3)C(=O)[C@@H]2C2c3ccccc3C=CN21 (stereo partly drawn)	32µM*	25%	-11%	-28%	-17%
Cc1cc(-n2nc3ccccc3n2)c(O)c([N+](=O)[O-])c1	79µM*	-7%	-6%	-35%	-29%
Cc1c(Nc2cc(Cl)c3nonc3c2[N+](=O)[O-])c(=O)n(-c2ccccc2)n1C	7.1µM*	-24%	x	-20%	-9%[11.4 µM]
Cc1cc(SCC(=O)Nc2ncc(Cl)cc2Cl)nc2ccccc12	-6%[59 µM]	14%	7%	-30%	-8%
Cc1ccc(S(=O)(=O)NNC(=O)c2cccs2)c(C)c1	-3%[59 µM]	16%	5%	9%	-3%
CCCCn1c(-c2csc3c2CCC(C)C3)n[nH]c1=S (stereo not drawn)	24%[59 µM]	6%	-6%	-7%	-27%
CN(C)c1ccc(P(=O)(OC2CCCCC2)C(O)c2ccccn2)cc1 (stereo not drawn)	x	41%	-2%	45µM*	u
